An excerpt weighted towards active compounds, which were near 9.2% of everything screened.
SMN2 splice up: qHTS Assay for Enhancers of SMN2 Splice Variant Expression. Potency, µM (top dose mostly 46.1 µM), inactives show top-dose activity change, positive = activation, most hits filed as activators. AID 1458, 2008. 2.8% of 210,000 active. HEK293 SMN2-luciferase splicing reporter, luminescence, 30-36 h; also: % of control where 0% means no effect; nearly all actives have a fitted effect of over 55% in size
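HEK293 cells carry an SMN2 […]–luciferase reporter in which exon 7 inclusion puts luciferase in frame. Cells were plated 10-12 h before compound addition, then incubated 30-36 h at 37C. ONE-Glo luminescence was read; sodium butyrate at 4.5 mM final served as control.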
FLuc modulator: qHTS profiling assay for firefly luciferase inhibitor/activator using purifed enzyme and Km concentrations of substrates (counterscreen for miR-21 project); Luciferin 4-monooxygenase (Photinus pyralis), P08659; purified FLuc, Km substrates, luminescence inhibition; 6.9% of 360,000 active; Potency, µM (series often up to 57.5 µM), without a hit: at the highest dose activity change, negative = inhibition, usual class: inhibitors; AID 588342, 2011;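 also: plate controls were vehicle for no effect and reference inhibitor for full effect; nearly all actives have a fitted effect of over 55% in size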
Target sequence (P08659 whole entry, looked up): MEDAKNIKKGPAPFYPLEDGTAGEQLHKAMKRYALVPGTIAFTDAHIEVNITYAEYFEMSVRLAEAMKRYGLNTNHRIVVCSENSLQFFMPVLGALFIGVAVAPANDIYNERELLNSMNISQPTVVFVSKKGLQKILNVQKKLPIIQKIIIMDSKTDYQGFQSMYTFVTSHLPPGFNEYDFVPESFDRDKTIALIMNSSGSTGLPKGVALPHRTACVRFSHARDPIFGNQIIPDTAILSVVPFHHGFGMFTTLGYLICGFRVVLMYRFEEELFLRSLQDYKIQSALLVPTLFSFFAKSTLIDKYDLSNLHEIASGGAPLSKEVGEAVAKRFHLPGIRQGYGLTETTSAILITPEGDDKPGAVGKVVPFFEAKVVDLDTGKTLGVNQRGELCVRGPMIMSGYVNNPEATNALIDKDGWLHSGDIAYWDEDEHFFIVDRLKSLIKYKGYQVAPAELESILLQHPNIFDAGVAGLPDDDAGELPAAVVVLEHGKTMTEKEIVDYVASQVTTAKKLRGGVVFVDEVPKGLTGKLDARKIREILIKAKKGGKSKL
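Biochemical qHTS of compounds, final roughly 60 µM downward over six points, against 10 nM purified firefly luciferase using Km concentrations of substrates (10 uM D-luciferin, 10 uM ATP) in Tris acetate pH 7.5 buffer; luminescence output.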
ELG1 genotoxic: qHTS screen for small molecules that induce genotoxicity in human embryonic kidney (HEK293T) cells expressing luciferase-tagged ELG1. HEK293T ELG1-luciferase reporter, luminescence, 16 h. Potency, µM (series often up to 46 µM), for inactives: top-dose activity change, positive = activation, actives largely listed as activators. 1.3% of 330,000 active. AID 504466, 2011; also: % of control where 0% means no effect; nearly all actives have a fitted effect of over 60% in size
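Genotoxicity was scored as increased ELG1-luciferase reporter signal, measured by ONE-Glo luminescence (30 min, room temperature). Compound or vehicle exposure of the HEK293T reporter cells lasted 16 hr at 37°C.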
NPC1 promoter act: qHTS Assay for NPC1 Promoter Activators; Huh7 NPC1 promoter luciferase reporter, 24 h; Potency, µM (titrated, usually from 9.22 µM), inactives show at the top dose activation, most hits filed as activators; 2.4% of 320,000 active; AID 485313, 2010; also: % of control where 0% means no effect; nearly all actives have a fitted effect of over 60% in size
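In 1536-well qHTS, Huh7 cells harboring an NPC1 promoter–luciferase construct received compound for 24 h; activation was quantified by luminescence following luciferase reagent addition.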
ELG1 DNA repair: qHTS screen for small molecules that inhibit ELG1-dependent DNA repair in human embryonic kidney (HEK293T) cells expressing luciferase-tagged ELG1; HEK293T ELG1-luciferase reporter, luminescence, 16 h; DNA damage induced by 5-fluorouridine; Potency, µM (titrated, usually from 46.1 µM), without a hit: at the top dose activity change, negative = inhibition, hits mostly inhibitors; 2.3% of 330,000 active; AID 504467, 2011; also: % is scaled to controls: 0 for no effect and ±100 for the full control effect; nearly all actives have a fitted effect of over 55% in size
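Quantitative HTS, concentration-response format. 2,000 cells/well co-treated with 5-fluorouridine and compound, 16 hr in 5% CO2 at 37 °C; ONE-Glo luminescence read after 30 min.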
Rab9 promoter act: qHTS Assay for Rab9 Promoter Activators; Huh7 Rab9 promoter-luciferase reporter, luminescence, 24 h; 2.8% of 320,000 active; AID 485297, 2010; Potency, µM (doses to about 9.22 µM), for inactives: at the top dose activation, negative = inhibition, most hits filed as activators; also: % of control where 0% means no effect; nearly all actives have a fitted effect of over 60% in size
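Promoter activation is measured as luciferase luminescence in Huh7 cells stably transfected with a Rab9 promoter–luciferase construct, following 24 h compound exposure at 37 °C and 10 min reagent incubation at ambient temperature.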
* = called active by the depositor; ? = inconclusive; · = not tested or not shown; [ ] = dose if it differs, or a comment. Calls follow the shape of the dose curve; as a rule, active = well fitted curve in the direction sought with a large enough effect; inconclusive = small, poorly fitted or top-dose-only effect, or another doubt; inactive = no such curve, though single readings can be large; an effect the other way counts as inactive or inconclusive. Potency is read from the fitted curve at half-maximal effect.

SMILES	SMN2 splice up	FLuc modulator	ELG1 genotoxic	NPC1 promoter act	ELG1 DNA repair	Rab9 promoter act
CCOc1ccc(-c2nc(CNC(=O)NC3CCCCC3)c(C)o2)cc1	·	-10%	·	·	·	·
Cc1ccc(N=Nc2ccc(N)cc2C)c(S(N)(=O)=O)c1	3%[9.22 µM]	11µM*	?	?	?	2.8µM*
O=C(C1CCN(S(=O)(=O)c2cccc3cccnc23)CC1)N1CCCC1	7%	-1%	-5%	5%	-4%	-12%
O=C(c1cccs1)N(C(=O)c1cccs1)c1ccc(Br)cn1	?	?	2.1µM*	?	?	1.6µM*
c1ccc(CNc2ncnc3c2ncn3C2CCCCO2)cc1 (configuration not stated)	?	27µM*	?	?	?	?
CCCCNC(=O)C1CCN(Cc2ccc(OCc3ccccc3)cc2)CC1	?	19µM*	?	?	?	?
O=C(Nc1ccc2nc(-c3cccs3)c(-c3cccs3)nc2c1)N1CCOCC1	-52%	4%	-10%	-4%	5.2µM*	-3%
COc1nc(N/N=C/c2ccc(-c3cccc([N+](=O)[O-])c3)o2)nc(N2CCOCC2)n1	-20%	-5%	2%	0%	2.3µM*	-2%
Cc1ccc(NC(=S)Nc2cccc3cnccc23)c(C)c1	-60%	-3%	-7%	-7%	21µM*	-11%
COc1ccc(-c2c(C)c3ccc(OCC(C)=O)cc3oc2=O)cc1	?	24µM*	-6%	2.8µM*	?	2.2µM*
Cc1cccc(NC(=O)NCc2ccc3c(c2)cc(C)n3C)c1	2%	-3%	?	4%	-7%	-4%
O=C(COc1cccc(NC(=O)c2ccccc2)c1)c1ccccc1	·	15µM*	0%	-3%	4%	-3%
CCN(CC)c1ccc(NC(=O)c2cccnc2)cc1	23%	?	·	·	·	·
O=C(N/N=C/c1c[nH]c2ccccc12)c1ccn[nH]1	27%	21µM*	10%	7%	?	?
CCc1c(C)sc2nc(C(C)C)nc(SCC(=O)N3CCc4ccccc4C3)c12	-44%	0%	-7%	-1%	0%	-5%
O=C(c1ccc(N2CCCC2=O)cc1)N1CCN(c2ccccc2O)CC1	·	·	-7%	-2%	18µM*	-4%
COc1ccc(-n2c(C)cc(/C=C3/SC(=S)N(C)C3=O)c2C)cc1	-19%	3.4µM*	10µM*	?	?	?
COc1cc(NS(C)(=O)=O)ccc1Nc1c2ccccc2nc2ccccc12	-77%	12µM*	?	-24%[46.1 µM]	?	-38%[46.1 µM]
O=C(CSc1nnc(Nc2ccccc2)s1)Nc1cccc(S(=O)(=O)N2CCCCC2)c1	-22%	12µM*	-1%	3%	?	-5%
O=C(CCS(=O)(=O)c1cc2c(cc1Cl)NC(=O)CO2)NCc1ccccc1Cl	·	-2%	·	·	·	·
Cc1c(NC(=O)COC(=O)/C=C/c2ccccc2Br)c(=O)n(-c2ccccc2)n1C	·	1%	-1%	-1%	29%	-4%
N/C(=N\OC(=O)c1cc(Br)ccc1Cl)c1cccnc1	19%	21µM*	12%	?	?	?
O=C(NCCC1=CCCCC1)c1ccc2c(c1)N(Cc1cccc(Cl)c1)C(=O)c1ccccc1S2(=O)=O	·	1%	·	·	·	·
O=C(/C=C/c1cccs1)Nc1ccncc1	15%	13µM*	18%	16%	?	27%
CCOC(=O)CN(C(=O)CNC(=O)c1cccs1)C(C(=O)NC1CCCC1)c1ccncc1 (configuration not stated)	-8%	0%	-2%	1%	-2%	1%
SMILES	SMN2 splice up	FLuc modulator	ELG1 genotoxic	NPC1 promoter act	ELG1 DNA repair	Rab9 promoter act
O=C(CSc1nc2ccccc2[nH]1)NCc1ccccc1	·	-5%	9%	26%	?	28%
Fc1cccc(/C=N/Nc2nc3ccccc3[nH]2)c1	?	8.5µM*	?	?	?	3.2µM*
COc1ccc(/C(N)=N/OC(=O)CCc2ccccc2)cc1	·	?	?	9%	?	19%
Cc1ccc(O)c(N=Cc2ccc(C)s2)c1	11%	-14%	1%	-3%	?	-1%
Cc1ccc(CN(C(=O)CNC(=O)c2cccs2)C(C(=O)NCC2CCCO2)c2ccccc2)cc1 (configuration not stated)	?	1%	-8%	0%	9.2µM*	-1%
COc1ccc(N(CC(=O)Nc2ccc(C(C)C)cc2)S(=O)(=O)c2c(C)noc2C)cc1	·	0%	-6%	-7%	-1%	4%
Cc1ccc(C(C)C)c(OCCn2cc(C(=O)c3ccco3)c3ccccc32)c1	-3%	-10%	·	·	·	·
COC(CN(C)C(=O)C1CCCN(S(=O)(=O)c2ccc3c(c2)oc(=O)n3C)C1)OC (configuration not stated)	·	8%	3%	1%	26%	-3%
Cc1nc2ccccc2c(=O)n1/N=C/c1cn[nH]c1-c1ccccc1	·	0%	-9%	2%	?	0%
CCc1cc(/C(Cc2ccc3ccccc3n2)=N\O)c(O)cc1O	-14%	2%	1%	-3%	?	1%
COc1ccc2cc(C(=O)NCc3ccc4c(c3)CCN4C(=O)c3ccc(F)cc3)[nH]c2c1	·	2%	·	·	·	·
Cc1nc(C)c(-c2csc(Nc3ccc(O)cc3C)n2)s1	·	3%	6%	-2%	5%	-2%
CCOC(=O)Cc1csc(SCC(=O)Nc2cc(C)ccc2OC)n1	-5%	-1%	-1%	0%	8%	1%
Cc1snc(SCC(=O)c2ccc(F)cc2)c1C#N	20%	?	10%	?	?	2.8µM*
CCC(=O)N1N=C(c2cccc(NS(C)(=O)=O)c2)CC1c1cccs1 (configuration not stated)	8%	-4%	1%	-1%	23µM*	-3%
Cc1ccc(NC(=O)CN(C)C(=O)CNC(=O)c2sc3ccccc3c2Cl)cc1	·	2.7µM*	16µM*	?	?	25%
Cc1cccc(NC(=O)COc2ccc(Br)cc2)n1	-10%	24µM*	14%	14%	?	11%

Bioassay records as filed in PubChem.
